Reference: PubChem BioAssay (NCATS)
Records with an inconclusive call do not appear. Where a call stands in place of a potency, no number is given. Calls of active or inactive are those of the source. The call rests on the fitted dose curve.

Assay: Cytotoxicity counterscreen for inhibitors of SARS-CoV-2 cell entry (AID 1645845); further: nearly all actives have a fitted effect of over 50% in size
Details: cell viability (SARS-CoV-2 entry assay cells); series mostly up to 57.1 µM
Outline: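 After a 15 min room-temperature ATPLite 1step step, luminescence reflected ATP remaining in HEK293-ACE2 cells exposed to compound for 1 h plus 48 h at 37 C, with percent activity set by cell and no-cell controls.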
In the case of `O=C(O)CNC(=O)c1c(O)c2ccccc2n(Cc2ccccc2)c1=O`, the Potency is reported as “inactive”. For `O=c1cccc2n1CC1CNC[C@H]2C1`, the Potency was “inactive”. For `C#CC1(O)CCC2C3CCC4=CC(=O)CCC4(C)C3CCC21C` (configuration not stated), the Potency was “inactive”. In the case of `O=c1[nH]c2ccccc2n1C1CCN(Cc2ccc(-c3[nH]c4cc5ncnc5cc4nc3-c3ccccc3)cc2)CC1`, the Potency is reported as “inactive”. With `CC(C)NC(C)Cc1ccc(I)cc1` (configuration not stated) the Potency was “inactive”. For `COc1cc([C@@H]2c3cc4c(cc3[C@@H](O)C3COC(=O)C32)OCO4)cc(OC)c1O` (some centres not stated), the Potency was “inactive”. With `O=C(c1cc(Cc2n[nH]c(=O)c3ccccc23)ccc1F)N1CCN(C(=O)C2CC2)CC1` the Potency was “inactive”. In the case of `CSCC[C@@H](NC(=O)[C@@H](Cc1ccccc1)NC(=O)CNC(=O)CNC(=O)[C@@H](N)Cc1ccc(O)cc1)C(=O)O`, the Potency is reported as “inactive”. With `COc1cc2nccc(Oc3ccc(NC(=O)C4(C(=O)Nc5ccc(F)cc5)CC4)cc3)c2cc1OC` the Potency was “inactive”. With `CCOC(=O)Nc1ccc(NCc2ccc(F)cc2)cc1N` the Potency was “inactive”. For `COC(=O)c1cncn1C(C)c1ccccc1` (configuration not stated), the Potency was “inactive”. For `COc1cc(Nc2ncc3c(n2)-c2ccc(Cl)cc2C(c2c(F)cccc2OC)=NC3)ccc1C(=O)O`, the Potency was “inactive”. For `O=C1C=CC[C@@H]2[C@H]3CCCN4CCC[C@@H](CN12)[C@@H]34`, the Potency was “inactive”. In the case of `CN1[C@H]2CC(O)C[C@H]1[C@H]1O[C@H]12` (some centres not stated), the Potency is reported as “inactive”. In the case of `CN[C@@H]1Cc2cccc3[nH]c(=O)n(c23)C1`, the Potency is reported as “inactive”. For `CC(C)(C)c1cc(C=C(C#N)C#N)cc(Br)c1O`, the Potency was “inactive”. For `CCN1C[C@]2(OC(=O)c3ccccc3NC(C)=O)CC[C@H](OC)[C@@]34[C@H]5CC6[C@@H](OC)C[C@](O)(C(C[C@@H]23)[C@@H]14)[C@@]5(O)[C@@H]6OC`, the Potency was “inactive”.
